Experimental data published in PubChem BioAssay AID1159580 (chemical genetic matrix, 2015).
The campaign covered roughly 5,500 compounds. About 2,000 (36%) were called active. Another 18% or so got no clear call; they are omitted. Cut-off read from the data, not from the text of the source: active = normalized growth mostly below about 0.91 (no sharp cut-off); inconclusive = no clear call, values can overlap the other calls; inactive = mostly above about 0.92. Some of the results follow.

Assay: chemical genetic growth profiling, strain panel (AID 1159580);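 note: tested at 20 µM; growth read once vehicle control cultures reached saturation at 30 °C; 1 = growth at the plate median or of vehicle wells; lower values mean less growth of the strain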
Details: S. cerevisiae deletion strains, growth OD
[1] = locus YAL021C, strain ccr4, stronger effect = lower value
[2] = locus YAL026C, strain drs2, stronger effect = lower value
[3] = locus YAL030W, strain snc1, stronger effect = lower value
[4] = locus YBL061C, strain skt5, stronger effect = lower value
[5] = locus YBR009C, strain hhf1, stronger effect = lower value
[6] = locus YBR023C, strain chs3, stronger effect = lower value
[7] = locus YBR171W, strain sec66, stronger effect = lower value
[8] = locus YBR231C, strain swc5, stronger effect = lower value
[9] = locus YBR279W, strain paf1, stronger effect = lower value
[10] = locus YCL011C, strain gbp2, stronger effect = lower value
[11] = locus YCL016C, strain dcc1, stronger effect = lower value
[12] = locus YCL061C, strain MRC1, stronger effect = lower value
[13] = locus YCL069W, strain vba3, stronger effect = lower value
[14] = locus YCR088W, strain abp1, stronger effect = lower value
[15] = locus YDL005C, strain med2, stronger effect = lower value
[16] = locus YDL040C, strain nat1, stronger effect = lower value
[17] = locus YDR001C, strain nth1, stronger effect = lower value
[18] = locus YDR069C, strain doa4, stronger effect = lower value
[19] = locus YDR137W, strain rgp1, stronger effect = lower value
[20] = locus YDR159W, strain sac3, stronger effect = lower value
[21] = locus YDR297W, strain sur2, stronger effect = lower value
[22] = locus YDR334W, strain swr1, stronger effect = lower value
[23] = locus YDR335W, strain msn5, stronger effect = lower value
[24] = locus YDR392W, strain spt3, stronger effect = lower value
[25] = locus YEL003W, strain gim4, stronger effect = lower value
[26] = locus YEL037C, strain rad23, stronger effect = lower value
[27] = locus YEL061C, strain CIN8 (second series), stronger effect = lower value
[28] = locus YER015W, strain faa2, stronger effect = lower value
[29] = locus YER016W, strain bim1, stronger effect = lower value
[30] = locus YER111C, strain swi4, stronger effect = lower value
[31] = locus YER155C, strain BEM2 (second series), stronger effect = lower value
[32] = locus YFR010W, strain ubp6, stronger effect = lower value
[33] = locus YGL167C, strain pmr1, stronger effect = lower value
[34] = locus YGL173C, strain kem1, stronger effect = lower value
[35] = locus YGL227W, strain vid30, stronger effect = lower value
[36] = locus YGL240W, strain doc1, stronger effect = lower value
[37] = locus YGL253W, strain hxk2, stronger effect = lower value
[38] = locus YHR013C, strain ard1, stronger effect = lower value
[39] = locus YHR027C, strain rpn1, stronger effect = lower value
[40] = locus YHR030C, strain SLT2, stronger effect = lower value
[41] = locus YHR079C, strain IRE1, stronger effect = lower value
[42] = locus YHR142W, strain chs7, stronger effect = lower value
[43] = locus YJL092W, strain hpr5, stronger effect = lower value
[44] = locus YJL095W, strain BCK1 (second series), stronger effect = lower value
[45] = locus YJL095W, strain BCK1, stronger effect = lower value
[46] = locus YJL115W, strain asf1, stronger effect = lower value
[47] = locus YJL129C, strain trk1, stronger effect = lower value
[48] = locus YJL154C, strain vps35, stronger effect = lower value
[49] = locus YJL164C, strain tpk1, stronger effect = lower value
[50] = locus YJL166W, strain qcr8, stronger effect = lower value
[51] = locus YJR066W, strain TOR1, stronger effect = lower value
[52] = locus YKL160W, strain elf1, stronger effect = lower value
[53] = locus YKR026C, strain gcn3, stronger effect = lower value
[54] = locus YKR091W, strain srl3, stronger effect = lower value
[55] = locus YLL001W, strain dnm1, stronger effect = lower value
[56] = locus YLL026W, stronger effect = lower value
[57] = locus YLL041C, strain sdh2, stronger effect = lower value
[58] = locus YLR027C, strain aat2, stronger effect = lower value
[59] = locus YLR113W, strain HOG1, stronger effect = lower value
[60] = locus YLR221C, strain rsa3, stronger effect = lower value
[61] = locus YLR258W, strain gsy2, stronger effect = lower value
[62] = locus YLR262C, strain YPT6 (second series), stronger effect = lower value
[63] = locus YLR320W, strain mms22, stronger effect = lower value
[64] = locus YLR342W, strain FKS1, stronger effect = lower value
[65] = locus YLR357W, strain rsc2, stronger effect = lower value
[66] = locus YLR370C, strain arc18, stronger effect = lower value
[67] = locus YLR384C, strain iki3, stronger effect = lower value
[68] = locus YML120C, strain ndi1, stronger effect = lower value
[69] = locus YMR058W, strain fet3, stronger effect = lower value
[70] = locus YMR125W, strain sto1, stronger effect = lower value
[71] = locus YMR129W, stronger effect = lower value
[72] = locus YMR205C, strain PFK2, stronger effect = lower value
[73] = locus YMR231W, strain pep5, stronger effect = lower value
[74] = locus YNL071W, strain lat1, stronger effect = lower value
[75] = locus YNL183C, strain NPR1, stronger effect = lower value
[76] = locus YNL209W, strain ssb2, stronger effect = lower value
[77] = locus YNL248C, strain rpa49, stronger effect = lower value
[78] = locus YNL322C, strain KRE1 (second series), stronger effect = lower value
[79] = locus YNR049C, strain mso1, stronger effect = lower value
[80] = locus YOR001W, strain rrp6, stronger effect = lower value
[81] = locus YOR070C, strain gyp1, stronger effect = lower value
[82] = locus YOR080W, strain dia2, stronger effect = lower value
[83] = locus YOR083W, strain WHI5, stronger effect = lower value
[84] = locus YOR106W, strain vam3, stronger effect = lower value
[85] = locus YOR231W, strain MKK1, stronger effect = lower value
[86] = locus YOR265W, strain rbl2, stronger effect = lower value
[87] = locus YOR270C, strain vph1, stronger effect = lower value
[88] = locus YOR290C, strain snf2, stronger effect = lower value
[89] = locus YPL051W, strain arl3, stronger effect = lower value
[90] = locus YPL078C, strain atp4, stronger effect = lower value
[91] = locus YPL106C, strain sse1, stronger effect = lower value
[92] = locus YPL240C, strain hsp82, stronger effect = lower value
[93] = locus YPL256C, strain CLN2, stronger effect = lower value

Measured: normalized growth

C/C(=C\C(=O)OCCCCCCCCC(=O)O)C[C@@H]1OC[C@H](C[C@@H]2O[C@H]2[C@@H](C)[C@H](C)O)[C@@H](O)[C@H]1O
active: [59] 0.827
inactive: [1] 0.96 | [2] 0.958 | [3] 0.96 | [4] 0.987 | [5] 0.961 | [6] 0.979 | [7] 0.929 | [8] 0.938 | [9] 0.986 | [10] 0.972 | [11] 0.967 | [12] 0.965 | [13] 0.957 | [14] 0.952 | [15] 0.973 | [16] 0.982 | [17] 0.956 | [18] 0.982 | [19] 0.99 | [20] 0.936 | locus YDR195W, strain ref2 0.964 | [21] 0.988 | [22] 0.951 | [23] 0.963 | [24] 0.941 | [25] 0.969 | [26] 0.968 | [27] 0.967 | [28] 0.99 | [29] 0.974 | [30] 0.93 | [31] 0.959 | [32] 0.984 | [33] 0.973 | [34] 0.979 | [35] 0.965 | [36] 1.01 | [37] 0.912 | [38] 0.985 | [39] 0.987 | [40] 0.895 | [41] 0.919 | [42] 0.98 | [43] 0.96 | [44] 0.965 | [45] 0.898 | [46] 0.954 | [47] 0.993 | [48] 0.968 | [49] 0.98 | [50] 1 | locus YJL187C, strain SWE1, stronger effect = lower value 0.976 | [51] 0.916 | [52] 0.982 | [53] 0.931 | [54] 0.971 | [55] 0.949 | [56] 0.971 | [57] 0.965 | [58] 0.965 | [60] 0.982 | [61] 0.968 | [62] 0.962 | [63] 0.968 | [64] 0.953 | [65] 0.977 | [66] 0.957 | [67] 0.952 | [68] 0.979 | [69] 0.989 | [70] 0.962 | [71] 0.974 | [72] 0.896 | [73] 0.961 | [74] 0.989 | [75] 0.89 | [76] 1 | [77] 1.02 | [78] 0.947 | [79] 0.951 | [80] 0.991 | [81] 0.969 | [82] 0.948 | [83] 0.996 | [84] 0.979 | [85] 0.904 | [86] 0.982 | [87] 0.987 | [88] 0.979 | [89] 0.984 | [90] 1 | [91] 0.906 | [92] 0.975 | [93] 0.911

CC(=O)OCC(=O)[C@H]1CCC2C3CC=C4C[C@@H](O)CC[C@]4(C)C3CC[C@@]21C (stereo partly specified)
active: [5] 0.819 | [8] 0.894 | [10] 0.858 | [12] 0.893 | [13] 0.893 | [15] 0.885 | [19] 0.742 | [20] 0.753 | locus YDR195W, strain ref2 1.4 [resistant] | [23] 0.908 | [24] 0.142 | [25] 0.894 | [31] 0.337 | [42] 0.593 | [47] 0.696 | [49] 0.853 | [50] 0.826 | [55] 0.829 | [57] 1.07 [resistant] | [58] 0.921 | [60] 0.816 | [62] 0.583 | [63] 0.435 | [64] 0.762 | [68] 0.805 | [70] 0.829 | [72] 0.833 | [74] 0.175 | [76] 1.08 [resistant] | [83] 0.885 | [87] 0.669 | [88] 0.862 | [90] 0.887 | [91] 1.3 [resistant]
inactive: [1] 1.04 | [2] 0.971 | [3] 0.993 | [4] 0.969 | [6] 0.97 | [7] 1 | [9] 0.998 | [11] 0.983 | [14] 0.965 | [16] 1.01 | [17] 1.01 | [18] 1.02 | [21] 1.02 | [22] 1.01 | [26] 0.999 | [27] 0.945 | [28] 1.01 | [29] 0.967 | [30] 0.986 | [32] 0.976 | [33] 1 | [34] 0.953 | [35] 0.935 | [36] 0.927 | [37] 0.937 | [38] 0.87 | [39] 1.05 | [40] 0.896 | [41] 0.915 | [43] 0.931 | [44] 0.97 | [45] 0.956 | [46] 1.02 | [48] 1.01 | [51] 0.913 | [52] 0.946 | [53] 1.01 | [54] 1.02 | [56] 0.935 | [59] 0.882 | [61] 0.963 | [65] 1.04 | [66] 1 | [67] 1.02 | [69] 0.924 | [71] 0.998 | [73] 1.02 | [75] 0.956 | [77] 0.899 | [78] 1.02 | [79] 0.991 | [80] 1.02 | [81] 1.03 | [82] 1.01 | [84] 0.913 | [85] 0.942 | [86] 0.979 | [89] 1 | [92] 1.03 | [93] 0.906

CC(=O)[C@H]1CCC2C3CC=C4C[C@@H](OS(=O)(=O)O)CC[C@]4(C)C3CC[C@@]21C (stereo partly specified)
inactive: locus YAL040C, strain CLN3, stronger effect = lower value 0.959 | locus YCL061C, strain MRC1 (second series), stronger effect = lower value 0.981 | locus YDR363W, strain ESC2, stronger effect = lower value 1.01 | locus YER002W, strain NOP16, stronger effect = lower value 0.979 | locus YMR263W, strain SAP30, stronger effect = lower value 0.978 | locus YMR307W, strain GAS1, stronger effect = lower value 0.997 | locus YNL175C, strain NOP13, stronger effect = lower value 0.988 | locus YNL197C, strain WHI3, stronger effect = lower value 1 | locus YNL224C, strain SQS1, stronger effect = lower value 0.984 | locus YNL322C, strain KRE1, stronger effect = lower value 0.964 | locus YOR083W, strain WHI5 (second series), stronger effect = lower value 0.975 | locus YPL241C, strain CIN2, stronger effect = lower value 0.984
